Source: PubChem (The Scripps Research Institute Molecular Screening Center)
This is a sample that favours compounds with a hit; in the whole collection about 1.3% have one here.
eLon inh: inhibitors of E. coli Lon protease. P0A9M0. purified E. coli Lon protease, fluorescence polarization. inhibition, % at 7.94 µM. 360,000 tested, 0.42% active; in the data active = inhibition above about 13%, passing the limit was not always enough;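 note: 0% = enzyme with probe and DMSO and 100% = no enzyme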
PKA-R2B act: PKA-R2B complex activation; P22694+P31323; PKA-R2B holoenzyme dissociation, Cy5-IP20 fluorescence polarization; R2B truncated from residue 108, S112A mutant; 0% DMSO only, 100% 113 µM cGMP; activation, % at 11.4 µM; 340,000 tested, 0.079% active;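 active = activation above a cutoff set at the mean over all compounds plus 3 SD, cut at about 18% in these data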;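 note: higher means more holoenzyme dissociation and a rise in polarization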
Rin1 Abl inh: human Rin1-Abl interaction inhibition; P00519+Q13671; TR-FRET Rin1/Abl binding, biochemical; inhibition, % at 7.35 µM; 360,000 tested, 0.4% active; AID 588664; in the data active = inhibition above about 5%, passing the limit was not always enough
PKA-R1A act: activators of PKA-R1A complex; P00514+P68181; PKA-R1A dissociation, Cy5-IP20 fluorescence polarization; scaled: DMSO 0%, 113 µM cGMP 100%; activation, % at 11.4 µM; AID 504707; 340,000 tested, 0.083% active;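 active = percent activation above the mean of all tested compounds plus 3 SD, cut at about 19% in these data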;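 note: higher means more PKAc released from R1A so a rise in polarization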
IDE act: boosts human insulin-degrading enzyme activity in HEK cells. 340,000 tested, 0.073% active. activation, % at 5.96 µM. FAbeta-B cleavage, fluorescence polarization; 0% vehicle, 100% cell-free pure enzyme wells. P14735;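 active = activation above the mean of all tested compounds plus 3 SD, set per screening campaign, cut at about 17% in these data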
IDE cell inh: inhibits human insulin-degrading enzyme in HEK cells; FAbetaB cleavage, fluorescence polarization; P14735; 320,000 tested, 0.41% active; inhibition, % at 5.59 µM;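 active = percent inhibition above the average of all tested compounds plus 3 SD, set per screening campaign, cut at about 16% in these data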;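 note: IDE supplied by intact live HEK cells; FP after avidin binding of uncleaved biotin substrate so inhibition keeps polarization high; 0% = DMSO wells and 100% = 60 µM reference IDE inhibitor Ii1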
IDE cell inh cf: confirmation of human insulin-degrading enzyme inhibitors in cells. HEK cells, FAbetaB cleavage, fluorescence polarization. shares compounds with IDE cell inh. inhibition, % at 5.59 µM. 1,200 tested, 51% active;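 active = mean inhibition across triplicate wells above the cutoff set by the earlier primary insulin-degrading enzyme screen, cut at about 16% in these data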;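 note: 0% = DMSO wells and 100% = 60 µM reference IDE inhibitor Ii1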
HEK cytotox: HEK cell cytotoxicity, counter-screen for IDE inhibitors; inhibition, % at 5.59 µM; shares compounds with IDE cell inh; 1,200 tested, 28% active; AID 449730; HEK293 cytotoxicity, ATP luminescence; in the data active = inhibition above about 22%;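 note: 0% = vehicle wells and 100% = reference cytotoxic drug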
FP fluor counter: fluorescent artifact in IDE inhibitor FP assay; 30 tested, under 10 active; AID 588718; shares compounds with IDE cell inh; FP counterscreen for fluorescent artifacts, IDE probe project; IC50, µM; call rule not given here
* marks the source's active call; other numbers are inactive results; i = inactive; · = no result given.

SMILES | eLon inh | PKA-R2B act | Rin1 Abl inh | PKA-R1A act | IDE act | IDE cell inh | IDE cell inh cf | HEK cytotox | others
CCCCCCCCNC(=O)C(CCC(=O)OCc1ccccc1)NC(C)=O (stereo unspecified) | 13 | -10 | 2 | -3 | -2 | 4 | · | ·
CC(=O)c1ccccc1OCC(=O)Nc1cccc(S(=O)(=O)N2CCCC2)c1 | 0 | 3 | 7 | -4 | 1 | -6 | · | ·
Cc1noc(C)c1CSCC(=O)N1CCN(c2ccc(F)cc2)CC1 | 0 | -15 | -4 | -4 | 0 | 9 | · | ·
CN(C)c1ccc(/C=C(/C(=O)c2ccc(Cl)cc2Cl)n2cncn2)cc1 | -464 | -6 | -5 | -4 | -146 | 141* | 162* | 28*
Cn1c(SCC(=O)NNC(=S)Nc2ccccc2)nnc1-c1ccncc1 | · | · | · | · | · | 4 | · | ·
CC(=O)N/C(=C\c1ccccc1)C(=O)OCC(=O)NC(C)C12CC3CC(CC(C3)C1)C2 (stereo unspecified) | -10 | -9 | -2 | -5 | -1 | 17* | -5 | 15
O=C(N/N=C/c1ccc(O)cc1O)c1ccc(CN2C(=O)c3cccc4cccc2c34)cc1 | 8 | 3 | -4 | 1 | -27 | 26* | 10 | 98*
CCCn1nc(C(=O)NCC(C)(C)N2CCOCC2)c2ccccc2c1=O | 8 | -15 | -4 | -3 | 4 | -3 | · | ·
O=C(CSc1nnc(-c2cccc(Cl)c2)n1Cc1ccco1)Nc1ccccc1C(F)(F)F | · | · | · | · | · | · | · | · | FP fluor counter=>55
Cc1ccc(C2=CC(c3ccc(N(C)C)cc3)n3nnnc3N2)cc1 (stereo unspecified) | -142 | -7 | -1 | -2 | -64 | 41* | 42* | 13
COC(=O)C1=C(O)/C(=C\c2ccc(CNS(=O)(=O)c3ccc(Cl)cc3)o2)N=C1C | -7 | 6 | 6 | -2 | 0 | 1 | · | ·
CCc1c(C#N)c(SCc2c(C)noc2C)nc2c1C(=O)CC(C)(C)C2 | 16 | -1 | -1 | -5 | -12 | 18* | 1 | 32*
Cc1ccc2c(=O)n3c(nc2c1)C(CC(C)C)NC(=O)c1ccc(Cl)cc1-3 (stereo unspecified) | · | · | · | · | · | 2 | · | ·
COc1ccc2[nH]c3c(N4CC(C)OC(C)C4)ncnc3c2c1 (stereo unspecified) | · | · | · | · | · | 17* | 7 | 11
CN(c1ccccc1)c1ccc(/C=C/[N+](=O)[O-])cc1 | -274 | -2 | -1 | -1 | -51 | 32* | 26* | 117*
COc1cc(/C=C2/SC(=S)N(CC(=O)O)C2=O)ccc1OC(=O)c1ccco1 | -11 | -4 | 2 | -1 | -19 | 26* | 90* | 9
COc1cc(/C=C2/SC(=Nc3ccc(O)cc3)NC2=O)ccc1O | -135 | -2 | -4 | -10 | -41 | 35* | 60* | 59*
Cc1cccc(C(=O)Nc2ccnc(-c3cccnc3)n2)c1 | -9 | -7 | 1 | -1 | -26 | 44* | 31* | 12
Cc1cccc(C(=O)OCC(=O)Nc2ccc3c(c2)OCCO3)c1 | -3 | -5 | 1 | 2 | 0 | -1 | · | ·
CC1OC(OCC2OC(Oc3c(-c4ccc(O)cc4)oc4cc(O)cc(O)c4c3=O)C(O)C(O)C2O)C(O)C(O)C1O (stereo unspecified) | -7 | -3 | 12 | 0 | 4 | 1 | · | ·
O=C(NCC(=O)N1CC=C(c2ccccc2)CC1)c1ccc(OC(F)F)cc1 | -6 | 5 | 2 | 4 | -15 | 18* | 15 | 55*
COc1ccc2[nH]c(O)c(NC(C)=O)c2c1 | -10 | -3 | -3 | -16 | 3 | 12 | · | ·
COc1cc(/C=C2/SC(=S)N(c3c(C)n(C)n(-c4ccccc4)c3=O)C2=O)ccc1O | -58 | 1 | -4 | -9 | -34 | 18* | 46* | 11
CCc1ccc(C(=O)/C=C2\Sc3ccccc3NC2=O)cc1 | 8 | -5 | -2 | -4 | -2 | 18* | 2 | 9
CCc1nc(SCC(=O)Nc2nc3c(s2)CCCC3)c2ccccc2n1 | 12 | -9 | -49 | -6 | -30 | 31* | 8 | 10
SMILES | eLon inh | PKA-R2B act | Rin1 Abl inh | PKA-R1A act | IDE act | IDE cell inh | IDE cell inh cf | HEK cytotox | others
Clc1cccc(-c2nnc(SCc3nc4ccccc4[nH]3)n2Cc2ccco2)c1 | -18 | -8 | 1 | 0 | -39 | 71* | 50* | 12 | FP fluor counter=>55
CCc1cccc(Nc2c([N+](=O)[O-])cc(C(=O)N3CC(=O)Nc4ccccc43)cc2[N+](=O)[O-])c1 | 1 | -11 | -5 | 6 | 7 | 0 | · | ·
Cc1ccc(C)c(N2C(=N)S/C(=C\c3ccc(-c4ccccc4C(=O)O)o3)C2=O)c1 | -28 | -4 | -1 | -5 | -13 | 32* | 17* | 4 | FP fluor counter=>55
Cc1ccc2nc(/C(C#N)=C/c3ccc(O)c(O)c3)[nH]c2c1 | -210 | -13 | 0 | 2 | -62 | 84* | 111* | 15
CCCn1cnc2cc(NCc3cccc(OC)c3O)ccc21 | 12 | 0 | -2 | 2 | 3 | -3 | · | ·
CCOc1ccccc1-n1c(SCC(=O)N2CCCc3ccccc32)nnc1-c1cccnc1 | -3 | -6 | 2 | -8 | -38 | 33* | 17* | 16
O=C(O)c1ccc2c(=O)n3c(nc2c1)/C(=C/c1ccc(F)cc1)CC3 | -9 | -7 | -2 | -6 | -7 | -3 | · | ·
COc1ccc(Cl)cc1C(=O)Nc1cccc(-c2ccc3nncn3n2)c1 | -33 | 2 | 2 | -10 | -6 | 17* | -1 | 22*
COc1ccc(OC)c(S(=O)(=O)Nc2cccc3ccc(O)cc23)c1 | 4 | 2 | -2 | 1 | 6 | -2 | · | ·
Cc1nnc(N/N=C/c2ccc(-c3ccc(Br)cc3)o2)n1N | -4 | -9 | -2 | -12 | 0 | 10 | · | ·
CCN(CC)c1ccc(/C=C(\C#N)C(=O)c2ccc(Br)cc2)cc1 | i | -6 | -3 | -4 | -176 | 68* | 51* | 21
Cc1cccc(C(=O)Nc2ccnc(-c3ccncc3)n2)c1 | -7 | -6 | 2 | 2 | -22 | 51* | 27* | 8
CCN=C1S/C(=C\c2ccc(O)c(OCC)c2)C(=O)N1CC | -44 | -10 | -1 | -7 | -9 | 5 | · | ·
COc1ccc(C2/C=C\CN(C(=O)CC(C)C)CC(=O)N2Cc2ccc(F)cc2)cc1 (stereo unspecified) | -8 | -9 | 0 | 2 | 2 | · | · | ·
CCN(CC)c1ccc(/C=C2\C(=O)c3ccc(C(=O)O)cc3C2=O)cc1 | i | 0 | -5 | -1 | -106 | 141* | 26* | 12
COc1ccc(C2=CC(c3sccc3C)n3nnnc3N2)cc1 (stereo unspecified) | 0 | 8 | 2 | 6 | -2 | 3 | · | ·
Cc1ccc(NC(=O)CSc2nnc(-c3cccc(Cl)c3)n2Cc2ccco2)c(C)c1 | · | · | · | · | · | · | · | · | FP fluor counter=>55
CC[n+]1c(/C=C/C=C/N(C(C)=O)c2ccccc2)sc2cc(OC)ccc21 | · | · | · | · | · | 40* | 35* | 63*
